Assay results from PubChem BioAssay AID1159580 (chemical genetic matrix, 2015).
The campaign covered roughly 5,500 compounds. About 2,000 (36%) were called active. Not shown: some 18% with an inconclusive outcome. Rule as the data show it: active = normalized growth mostly below about 0.91 (no sharp cut-off); inconclusive = no clear call, values can overlap the other calls; inactive = mostly above about 0.92. The list shows a part of the results.

Experiment: chemical genetic growth profiling, strain panel (AID 1159580);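 also: tested at 20 µM; growth read once vehicle control cultures reached saturation at 30 °C; 1 = growth at the plate median or of vehicle wells; lower values mean less growth of the strain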
Details: growth OD

Measured: normalized growth

CC1(C)S[C@@H]2[C@H](NC(=O)[C@H](NC(=O)N3CCNC3=O)c3ccccc3)C(=O)N2C1C(=O)O (stereo partly drawn)
inactive: S. cerevisiae deletion strains, locus YJR075W, strain HOC1, hits give low values 1.01 | S. cerevisiae deletion strains, locus YKL009W, strain mrt4, hits give low values 0.967 | S. cerevisiae deletion strains, locus YKL068W, hits give low values 0.979 | S. cerevisiae deletion strains, locus YKL085W, strain MDH1 (second series), hits give low values 0.998 | S. cerevisiae deletion strains, locus YKL085W, strain MDH1, hits give low values 0.998 | S. cerevisiae deletion strains, locus YKL160W, strain elf1, hits give low values 0.957 | S. cerevisiae deletion strains, locus YKL190W, strain CNB1, hits give low values 0.995 | S. cerevisiae deletion strains, locus YKR001C, strain vps1, hits give low values 1 | S. cerevisiae deletion strains, locus YKR026C, strain gcn3, hits give low values 0.999 | S. cerevisiae deletion strains, locus YKR091W, strain srl3, hits give low values 0.974 | S. cerevisiae deletion strains, locus YLL001W, strain dnm1, hits give low values 0.957 | S. cerevisiae deletion strains, locus YLL026W, hits give low values 0.984 | S. cerevisiae deletion strains, locus YLL041C, strain sdh2, hits give low values 0.983 | S. cerevisiae deletion strains, locus YLR027C, strain aat2, hits give low values 0.976 | S. cerevisiae deletion strains, locus YLR039C, strain RIC1, hits give low values 1 | S. cerevisiae deletion strains, locus YLR058C, strain SHM2, hits give low values 0.989 | S. cerevisiae deletion strains, locus YLR102C, strain apc9, hits give low values 0.992 | S. cerevisiae deletion strains, locus YLR113W, strain HOG1, hits give low values 0.956 | S. cerevisiae deletion strains, locus YLR221C, strain rsa3, hits give low values 0.964 | S. cerevisiae deletion strains, locus YLR258W, strain gsy2, hits give low values 0.988 | S. cerevisiae deletion strains, locus YLR262C, strain YPT6 (second series), hits give low values 0.958 | S. cerevisiae deletion strains, locus YLR262C, strain YPT6, hits give low values 0.98 | S. cerevisiae deletion strains, locus YLR268W, strain sec22, hits give low values 0.993 | S. cerevisiae deletion strains, locus YLR320W, strain mms22, hits give low values 0.956 | S. cerevisiae deletion strains, locus YLR330W, strain CHS5, hits give low values 0.997 | S. cerevisiae deletion strains, locus YLR342W, strain FKS1 (second series), hits give low values 1.01 | S. cerevisiae deletion strains, locus YLR342W, strain FKS1, hits give low values 0.993 | S. cerevisiae deletion strains, locus YLR357W, strain rsc2, hits give low values 0.977 | S. cerevisiae deletion strains, locus YLR370C, strain arc18, hits give low values 0.98 | S. cerevisiae deletion strains, locus YLR371W, strain rom2, hits give low values 0.997 | S. cerevisiae deletion strains, locus YLR384C, strain iki3, hits give low values 0.976 | S. cerevisiae deletion strains, locus YLR418C, strain cdc73, hits give low values 0.995 | S. cerevisiae deletion strains, locus YML016C, strain PPZ1, hits give low values 1 | S. cerevisiae deletion strains, locus YML032C, strain rad52, hits give low values 1.01 | S. cerevisiae deletion strains, locus YML120C, strain ndi1, hits give low values 0.959 | S. cerevisiae deletion strains, locus YML124C, strain tub3, hits give low values 0.996 | S. cerevisiae deletion strains, locus YMR058W, strain fet3, hits give low values 0.973 | S. cerevisiae deletion strains, locus YMR078C, strain ctf18, hits give low values 0.98 | S. cerevisiae deletion strains, locus YMR125W, strain sto1, hits give low values 1 | S. cerevisiae deletion strains, locus YMR129W, hits give low values 0.991 | S. cerevisiae deletion strains, locus YMR205C, strain PFK2, hits give low values 0.954 | S. cerevisiae deletion strains, locus YMR223W, strain ubp8, hits give low values 0.962 | S. cerevisiae deletion strains, locus YMR231W, strain pep5, hits give low values 0.985 | S. cerevisiae deletion strains, locus YMR307W, strain GAS1, hits give low values 1.08 | S. cerevisiae deletion strains, locus YNL067W, strain RPL9B, hits give low values 1.02 | S. cerevisiae deletion strains, locus YNL071W, strain lat1, hits give low values 0.989 | S. cerevisiae deletion strains, locus YNL128W, strain TEP1, hits give low values 0.991 | S. cerevisiae deletion strains, locus YNL183C, strain NPR1, hits give low values 0.942 | S. cerevisiae deletion strains, locus YNL209W, strain ssb2, hits give low values 0.989 | S. cerevisiae deletion strains, locus YNL233W, strain BNI4, hits give low values 1.04 | S. cerevisiae deletion strains, locus YNL248C, strain rpa49, hits give low values 0.993 | S. cerevisiae deletion strains, locus YNL250W, strain rad50, hits give low values 0.975 | S. cerevisiae deletion strains, locus YNL271C, strain bni1, hits give low values 1 | S. cerevisiae deletion strains, locus YNL298W, strain CLA4, hits give low values 0.978 | S. cerevisiae deletion strains, locus YNL307C, strain MCK1, hits give low values 0.994 | S. cerevisiae deletion strains, locus YNL322C, strain KRE1 (second series), hits give low values 0.983 | S. cerevisiae deletion strains, locus YNL322C, strain KRE1, hits give low values 0.993 | S. cerevisiae deletion strains, locus YNR049C, strain mso1, hits give low values 0.975 | S. cerevisiae deletion strains, locus YNR052C, strain pop2, hits give low values 0.986 | S. cerevisiae deletion strains, locus YOL006C, strain TOP1, hits give low values 1.04 | S. cerevisiae deletion strains, locus YOL012C, strain htz1 1.4 | S. cerevisiae deletion strains, locus YOL147C, strain pex11, hits give low values 0.985 | S. cerevisiae deletion strains, locus YOR001W, strain rrp6, hits give low values 0.981 | S. cerevisiae deletion strains, locus YOR061W, strain CKA2, hits give low values 1 | S. cerevisiae deletion strains, locus YOR069W, strain VPS5, hits give low values 0.988 | S. cerevisiae deletion strains, locus YOR070C, strain gyp1, hits give low values 0.992 | S. cerevisiae deletion strains, locus YOR080W, strain dia2, hits give low values 0.969 | S. cerevisiae deletion strains, locus YOR083W, strain WHI5, hits give low values 0.957 | S. cerevisiae deletion strains, locus YOR106W, strain vam3, hits give low values 0.951 | S. cerevisiae deletion strains, locus YOR136W, strain idh2, hits give low values 0.996 | S. cerevisiae deletion strains, locus YOR144C, strain elg1, hits give low values 1.01 | S. cerevisiae deletion strains, locus YOR184W, strain ser1, hits give low values 0.991 | S. cerevisiae deletion strains, locus YOR231W, strain MKK1, hits give low values 0.975 | S. cerevisiae deletion strains, locus YOR265W, strain rbl2, hits give low values 0.983 | S. cerevisiae deletion strains, locus YOR270C, strain vph1, hits give low values 0.968 | S. cerevisiae deletion strains, locus YOR290C, strain snf2, hits give low values 0.936 | S. cerevisiae deletion strains, locus YOR316C, strain cot1, hits give low values 0.99 | S. cerevisiae deletion strains, locus YPL051W, strain arl3, hits give low values 0.99 | S. cerevisiae deletion strains, locus YPL078C, strain atp4, hits give low values 0.974 | S. cerevisiae deletion strains, locus YPL106C, strain sse1, hits give low values 0.944 | S. cerevisiae deletion strains, locus YPL240C, strain hsp82, hits give low values 0.985 | S. cerevisiae deletion strains, locus YPL256C, strain CLN2, hits give low values 0.955 | S. cerevisiae deletion strains, locus YPR119W, strain clb2, hits give low values 0.997 | S. cerevisiae deletion strains, locus YPR141C, strain kar3, hits give low values 0.989 | S. cerevisiae deletion strains, locus YPR163C, strain tif3, hits give low values 0.975 | S. cerevisiae deletion strains, locus YPR167C, strain met16, hits give low values 0.985 | S. cerevisiae deletion strains, strain wtn01, hits give low values 1 | S. cerevisiae strains, strain wild type, hits give low values 1
